High-throughput results from PubChem BioAssay.
S1P2 agonist: S1P2 receptor agonists, primary screen, cell-based. Sphingosine 1-phosphate receptor 2 (Homo sapiens), O95136. S1P2-expressing cell line, agonist reporter read-out. activation, % at 4.5 µM. actives 0.46% (n = 97,000); in the data active = activation above about 16%
GALR2 ag: GALR2 receptor agonists, primary screen, cell-based. Galanin receptor type 2 (Homo sapiens), O43603. GALR2-expressing cells, agonist activation read-out. activation, % (test concentration not listed). actives 0.48% (n = 140,000); in the data active = activation above about 5%, passing the limit was not always enough
Target sequence (O43603 whole entry, looked up): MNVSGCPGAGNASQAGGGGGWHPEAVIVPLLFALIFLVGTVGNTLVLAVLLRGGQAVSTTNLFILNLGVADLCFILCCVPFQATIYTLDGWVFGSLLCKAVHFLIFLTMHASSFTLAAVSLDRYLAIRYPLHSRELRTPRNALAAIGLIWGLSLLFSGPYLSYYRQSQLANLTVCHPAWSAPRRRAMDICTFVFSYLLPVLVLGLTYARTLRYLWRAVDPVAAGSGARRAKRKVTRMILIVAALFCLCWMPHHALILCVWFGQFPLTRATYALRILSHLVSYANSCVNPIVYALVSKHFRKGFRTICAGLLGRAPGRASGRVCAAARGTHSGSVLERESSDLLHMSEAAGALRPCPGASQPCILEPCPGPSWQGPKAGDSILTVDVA
GALR2 blocker: GALR2 antagonists in receptor-expressing cells, primary screen; Galanin receptor type 2 (Homo sapiens), O43603; actives 0.39% (n = 140,000); inhibition, % at 4 µM; antagonist mode;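 also: cells stimulated with galanin 1-16 at roughly its EC80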
S1P2 antag: human S1P2 receptor antagonists, primary screen, cell-based; cell-based S1P2 antagonist assay, inhibition at 5 uM; inhibition, % at 5 µM; actives 0.21% (n = 97,000); AID 736, 2007; in the data active = inhibition above about 45%;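 also: CRE beta-lactamase reporter cells expressing human S1P2 stimulated with S1P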
GALR2 ant conf: GALR2 antagonists, retest of hits, confirmation, cell-based. inhibition, % at 4 µM. GALR2-expressing cells, antagonist mode, inhibition. AID 866, 2007. actives 60% (n = 480). shares compounds with GALR2 blocker;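 also: cells stimulated with galanin at about its EC80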
BLA inhib ctr: inhibitors of NFAT-driven beta-lactamase reporter, confirmation, counter-screen for GALR2 antagonist project, CHO NFAT-bla cells, FRET readout; AID 867, 2007; actives 36% (n = 480); shares compounds with GALR2 blocker; inhibition, % at 4.2 µM; thapsigargin-stimulated;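 active = inhibition above the mean inhibition across tested compounds plus 3 SD, cut at about 27% in these data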
Numbers stand for hits; – = inactive; · = not tested or not shown. A selection: hits, their analogues and other compounds. The true share with any hit is near 1.2%. Rule as the data show it, unless noted: active = inhibition above about 27%; inactive = the rest.

SMILES	S1P2 agonist	GALR2 ag	GALR2 blocker	S1P2 antag	GALR2 ant conf	BLA inhib ctr
Cc1ccc2[nH]c3c(N4CCCCCC4)ncnc3c2c1	–	–	38	92	42	–
c1ccc(CN2CCN(c3ncnc4c3[nH]c3ccccc34)CC2)cc1	–	–	36	78	40	–
COc1cccc(-n2c(SCC(=O)NCc3cccs3)nc3ccccc3c2=O)c1	·	–	–	·	·	·
Cc1ccc(C(=O)N/C(=C\c2cccs2)C(=O)NCc2cccnc2)cc1	·	–	–	·	·	·
NNc1nc(-c2ccccc2Cl)nc2sc3c(c12)CCCC3	·	–	–	·	·	·
c1ccc2c(c1)[nH]c1c(N3CCC4(CC3)OCCO4)ncnc12	–	–	–	–	·	·
CC[C@@H]1C=C(C)C[C@H](C)C[C@H](OC)[C@H]2O[C@@](O)(C(=O)C(=O)N3CCCC[C@H]3C(=O)O[C@H](/C(C)=C/[C@@H]3CC[C@@H](O)[C@H](OC)C3)[C@H](C)[C@@H](O)CC1=O)[C@H](C)C[C@@H]2OC	·	–	101	·	103	104
CSc1nnc(C)c(=O)n1COC(=O)c1ccc(S(=O)(=O)N(C)C)cc1	·	–	–	·	·	·
Cc1nn(C)c(C)c1CN(C)S(=O)(=O)c1ccc(F)cc1	–	–	–	–	·	·
CCOC(=O)COc1ccc2ccccc2c1/C=C/[N+](=O)[O-]	·	–	–	·	·	·
CC(=O)c1ccc(NC(=O)c2cc3nc4c(c(C(F)(F)F)n3n2)CCCC4)cc1	–	–	31	–	–	–
CCOC(=O)COc1ccc(/C=C/[N+](=O)[O-])c(OCC(=O)OCC)c1	–	–	27	–	31	–
CC(C)NC(=O)CSc1nncn1-c1ccccc1	·	–	27	·	–	–
COc1ccc2c(c1)[nH]c1c(N3CCN(Cc4ccc5c(c4)OCO5)CC3)ncnc12	–	–	38	87	44	–
Cc1ccc(C(=O)N/C(=C/c2cccs2)C(=O)NCc2ccco2)cc1	·	–	27	·	–	–
COCCn1c(N)c(C#N)c2nc3ccccc3nc21	–	–	–	–	·	·
COc1cc(CNCCc2ccc(S(N)(=O)=O)cc2)ccc1OCC(=O)N1CCCCC1	·	–	–	·	·	·
CC(=O)c1c(C)[nH]c(C(=O)COC(=O)c2cc(S(=O)(=O)N(C)c3ccccc3)ccc2Cl)c1C	·	–	28	·	–	–
CCCOC(=O)c1ccc(-c2ccc(C=O)o2)cc1	·	–	–	·	·	·
Cc1cccc(N/N=C/c2ccccc2O)c1	·	–	–	·	·	·
Nc1c(C(=O)Nc2nc3ccccc3s2)sc2nc(-c3cccs3)ccc12	–	–	41	73	49	49
O=C(C#Cc1ccccc1)c1cccc([N+](=O)[O-])c1	–	–	34	67	72	75
CC1(C)CC(O)C(C(O)c2cccc([N+](=O)[O-])c2)C(C)(C)N1 (centres undefined)	·	–	–	·	·	·
NC(=S)Nc1ccc(Oc2ccc(NC(N)=S)cc2)cc1	–	–	–	–	·	·
CC(C(=O)O)N1C(=O)/C(=C/c2cccn2C)SC1=S (centres undefined)	·	–	–	·	·	·
SMILES	S1P2 agonist	GALR2 ag	GALR2 blocker	S1P2 antag	GALR2 ant conf	BLA inhib ctr
CCCCN(C)CCn1c(=S)[nH]c2ncccc2c1=O	–	–	32	–	–	–
Cc1cccnc1Nc1nc(-c2ccccn2)cs1	–	–	27	–	51	31
Cc1ccc(/C=C/C(=O)Nc2ccccc2C(N)=O)cc1	·	–	–	·	·	·
O=C(OCCN1C(=O)c2cccc3c(N4CCOCC4)ccc(c23)C1=O)c1ccccc1Cl	·	–	33	·	34	46
N#CC1=C(N)Nc2nc3ccccc3n2C1c1ccc(Cl)cc1 (centres undefined)	·	–	32	·	27	46
N#Cc1c(N)n(CCOC(=O)c2cccc(Br)c2)c2nc3ccccc3nc12	–	–	–	–	·	·
COc1ccc(C2C=C(c3ccc(Cl)cc3)Nc3nc(NC(C)=O)nn32)cc1 (centres undefined)	–	–	–	–	·	·
